Among the data in PubChem BioAssay are composite z-score and z-score values, retold here.

Assay [1] can be described thus: anti-His antibody binders, primary screen, artefact control for SMM control protein annotation, biochemical, small-molecule microarray, 635 nm fluorescence (AID 1128).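 Further: score merges feature fluorescence with signal-to-noise for each printed compound spot.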 Particulars: anti-His Alexa647 antibody binding, higher = more signal.
Assay [2] relates to Human papillomavirus type 1a E7 protein (residues 1-88). Briefly: HPV1a E7 small-molecule binders, primary screen, biochemical, small-molecule microarray, residues 1-88, 635 nm (AID 1129). Particulars: small-molecule microarray binding, fluorescence 635 nm; higher = more signal.
Assay [3] concerns the target Focal adhesion kinase 1 (Homo sapiens) (UniProt Q05397). The assay can be described thus: small-molecule microarray binders of FAK, primary screen, biochemical, 635/667 nm fluorescence, BSA, DTT (AID 1130).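 Further: composite of spot emission at 667 nm and signal to noise over triplicate slides.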 The settings on record: PTK2 binding, 635 nm fluorescence, higher = more signal.
For assay [4], the system named is Fibrinogen (Alexa647-labelled). The assay can be described thus: fibrinogen binders on compound microarrays, profiling panel, artefact control for SMM control-protein annotation, biochemical, small-molecule microarray, 635/667 nm fluorescence (AID 1131).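 Further: z-score merges 667 nm fluorescence with per-spot signal-to-noise over triplicate slides.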 The settings on record: fibrinogen-A647 binding fluorescence, higher = more signal.
Assay [5] concerns the target Follistatin (Homo sapiens) (UniProt P19883). The assay can be described thus: follistatin binders on small-molecule microarrays, primary screen, biochemical, small-molecule microarray, 635/667 nm fluorescence (AID 1132). Particulars: FST binding, 635 nm fluorescence, higher = more signal.
Assay [6] has as its target Fibroblast growth factor 2 (Homo sapiens) (UniProt P09038). Briefly: FGF2 binders on small-molecule microarrays, primary screen, biochemical, small-molecule microarray, 635/667 nm fluorescence (AID 1133). The settings on record: small-molecule microarray binding, FGF2, fluorescence 635/667; higher = more signal.
Assay [7] can be described thus: mitochondrial membrane potential change in A549 cells, profiling panel, cell-based, JC-1 fluorescence, basal, 24 h, 100 nL (AID 1138).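 Further: A549 lung adenocarcinoma cells under basal conditions with no added stimulus; test concentration not given here.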 Particulars: higher = more signal.
A further assay concerns Lefty1. Briefly: Lefty1 binders on small-molecule microarrays, primary screen, biochemical, small-molecule microarray, 635/667 nm fluorescence (AID 1139). Particulars: small-molecule microarray binding, fluorescence 635/667; higher = more signal.
Assay [8] concerns wheat germ agglutinin (Triticum aestivum), Alexa647-labelled. The assay can be described thus: wheat germ agglutinin binders on compound microarrays, profiling panel, artefact control for SMM control-protein annotation, biochemical, small-molecule microarray, 635/667 nm fluorescence (AID 1140).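 Further: score merges 667 nm feature emission with signal to noise over triplicate slides.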 Particulars: WGA-A647 binding, 635 nm fluorescence, higher = more signal.
Assay [9] addresses Luciferin 4-monooxygenase (Photinus pyralis) (UniProt P08659). The assay can be described thus: firefly luciferase enzyme inhibitors, primary screen, biochemical, luminescence, purified enzyme, 2006 set (AID 1141).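 Further: cell-free assay with purified firefly luciferase at 100 ng per well in PBS; test concentration not given here.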 The settings on record: SteadyGlo luminescence, 30 min, higher = more signal, called active from +8 up or from −8 down.
Assay [10] relates to Wnt5a (protein binding on small-molecule microarray). The assay can be described thus: Wnt5a binders on small-molecule microarray, primary screen, biophysical, 635/667 nm fluorescence (AID 1142).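 Further: fluorescence read at 667 nm with signal to noise per printed feature.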 The settings on record: 635 nm fluorescence, higher = more signal.
Assay [11] in a line: cell viability in Huh7 cells, primary screen, cytotoxicity control for HCV replication inhibitor project, CellTiter-Glo luminescence, basal, 48 h (AID 1143).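 Further: Huh7 hepatoma cells carrying a hepatitis C replication reporter with no stimulus; test concentration not given here.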 Particulars: Huh7 HCV replicon, higher = more signal, called active from +8 up or from −8 down.
Assay [12] can be described thus: P. aeruginosa biofilm formation inhibitors, primary screen, PAO1 strain, BacTiter-Glo luminescence, LB-PBS (AID 1144). The settings on record: 12 h, higher = more signal.
Assay [13] in a line: CREB reporter modulators without forskolin, primary screen, cell-based, PC12, CRE-LacZ reporter, unstimulated (AID 1145). Particulars: no forskolin, luminescence, 4.5 h, higher = more signal, called active from +8 up or from −8 down.
A short description of assay [14]: CREB reporter modulators under forskolin, primary screen, cell-based, PC12, CRE-LacZ reporter, forskolin-stimulated (AID 1146).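 Further: PC12 cells with 6xCRE LacZ reporter stimulated by forskolin 10 µM; beta-galactosidase reporter signal reflecting CREB driven transcription.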 Particulars: luminescence, 4.5 h, higher = more signal, called active from +8 up or from −8 down.
Assay [15] deals with Streptavidin (Streptomyces avidinii) (UniProt P22629). The assay can be described thus: streptavidin binders on small-molecule microarray, primary screen, artefact control for SMM compound annotation, biophysical, 635/667 nm fluorescence (AID 1147).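 Further: signal reflects streptavidin binding to arrayed compounds as a control protein.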 Particulars: streptavidin binding, higher = more signal.
Assay [16] in a line: small-molecule binders of probe aInhba, primary screen, biochemical, small-molecule microarray, 635/667 nm fluorescence (AID 1148).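 Further: score merges 667nm spot fluorescence with signal-to-noise for antibody binding to printed compounds.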 Particulars: higher = more signal.
In assay [17] the target is Torsin-1A (Homo sapiens) (UniProt O14656). Briefly: torsin A binders from cell lysate, primary screen, small-molecule microarray, wild-type, 635/667 nm (AID 1149). Particulars: COS7 hTOR1A-WT lysate, 635 nm fluorescence, higher = more signal.
The target is the same in assay [18]. The assay can be described thus: small-molecule binders of mutant TOR1A in lysate, primary screen, cell lysate, small-molecule microarray, COS7 lysate, 635/667 nm fluorescence (AID 1150).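 Further: score pools 667 nm emission and signal to noise measuring lysate protein binding.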 The settings on record: COS7 hTOR1A mutant lysate, 635 nm fluorescence, higher = more signal.
Assay [19] concerns Sonic hedgehog protein (Shh). Briefly: small-molecule binders of Shh protein, primary screen, biochemical, small-molecule microarray, 635/667 nm fluorescence (AID 1151).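 Further: Shh protein binding to compounds spotted on small-molecule microarray slides; score combines spot fluorescence intensity with signal-to-noise across triplicate slides.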 Particulars: small-molecule microarray binding, 635 nm fluorescence; higher = more signal.

SMILES strings stand for the structures. Calls of active or inactive are those of the source. Unless noted, how the calls were made is not given here.

Sequence of Streptavidin (Streptomyces avidinii) (P22629 whole entry, looked up): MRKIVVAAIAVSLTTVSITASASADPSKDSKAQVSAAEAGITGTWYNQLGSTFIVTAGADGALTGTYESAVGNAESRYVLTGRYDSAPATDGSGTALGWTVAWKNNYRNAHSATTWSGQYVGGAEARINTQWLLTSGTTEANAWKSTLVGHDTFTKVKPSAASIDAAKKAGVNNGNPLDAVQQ
Sequence of Focal adhesion kinase 1 (Homo sapiens) (Q05397 whole entry, looked up): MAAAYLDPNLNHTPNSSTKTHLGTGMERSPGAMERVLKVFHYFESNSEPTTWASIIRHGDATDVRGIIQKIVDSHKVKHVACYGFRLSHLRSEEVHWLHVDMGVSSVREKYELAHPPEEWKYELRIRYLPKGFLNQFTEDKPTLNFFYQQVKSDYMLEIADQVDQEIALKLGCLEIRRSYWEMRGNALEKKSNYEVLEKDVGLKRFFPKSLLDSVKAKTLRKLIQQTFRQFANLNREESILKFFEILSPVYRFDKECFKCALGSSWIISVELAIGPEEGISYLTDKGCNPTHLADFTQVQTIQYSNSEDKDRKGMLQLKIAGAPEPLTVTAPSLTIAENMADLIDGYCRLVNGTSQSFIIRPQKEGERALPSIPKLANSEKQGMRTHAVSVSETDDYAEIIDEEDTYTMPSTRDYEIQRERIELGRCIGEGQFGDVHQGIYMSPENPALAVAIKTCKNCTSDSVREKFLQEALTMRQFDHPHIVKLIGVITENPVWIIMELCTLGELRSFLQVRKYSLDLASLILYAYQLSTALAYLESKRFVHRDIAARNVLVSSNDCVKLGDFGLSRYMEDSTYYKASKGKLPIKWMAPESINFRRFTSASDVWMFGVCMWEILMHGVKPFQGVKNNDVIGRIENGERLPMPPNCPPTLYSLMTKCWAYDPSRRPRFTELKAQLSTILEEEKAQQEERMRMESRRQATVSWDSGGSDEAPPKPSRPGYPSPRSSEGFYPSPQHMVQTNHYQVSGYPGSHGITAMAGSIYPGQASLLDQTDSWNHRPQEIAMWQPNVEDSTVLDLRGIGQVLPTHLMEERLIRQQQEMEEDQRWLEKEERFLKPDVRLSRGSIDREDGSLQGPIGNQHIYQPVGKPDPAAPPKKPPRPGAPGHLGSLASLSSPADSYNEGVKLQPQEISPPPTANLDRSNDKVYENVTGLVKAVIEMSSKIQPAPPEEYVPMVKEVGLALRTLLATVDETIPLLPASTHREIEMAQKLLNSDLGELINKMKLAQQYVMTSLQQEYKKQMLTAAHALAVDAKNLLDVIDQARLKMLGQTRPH
Sequence of Fibroblast growth factor 2 (Homo sapiens) (P09038 whole entry, looked up): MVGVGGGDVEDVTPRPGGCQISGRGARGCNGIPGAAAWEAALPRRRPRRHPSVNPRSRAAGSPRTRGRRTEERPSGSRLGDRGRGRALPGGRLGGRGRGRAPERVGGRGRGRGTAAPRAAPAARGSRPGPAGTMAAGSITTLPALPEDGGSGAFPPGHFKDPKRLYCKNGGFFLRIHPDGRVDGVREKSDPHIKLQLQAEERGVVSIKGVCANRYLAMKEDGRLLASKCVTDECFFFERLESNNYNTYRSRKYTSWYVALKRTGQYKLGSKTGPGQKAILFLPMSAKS
Sequence of Torsin-1A (Homo sapiens) (O14656 whole entry, looked up): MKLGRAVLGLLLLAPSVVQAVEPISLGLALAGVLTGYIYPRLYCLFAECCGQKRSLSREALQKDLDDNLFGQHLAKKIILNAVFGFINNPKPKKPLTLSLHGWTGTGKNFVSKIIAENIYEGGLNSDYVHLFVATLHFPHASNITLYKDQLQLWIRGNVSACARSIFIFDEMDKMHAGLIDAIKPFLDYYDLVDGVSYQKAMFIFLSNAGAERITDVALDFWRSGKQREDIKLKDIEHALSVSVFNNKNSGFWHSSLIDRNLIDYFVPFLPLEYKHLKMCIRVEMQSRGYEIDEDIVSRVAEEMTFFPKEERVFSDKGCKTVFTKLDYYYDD
Sequence of Follistatin (Homo sapiens) (P19883 whole entry, looked up): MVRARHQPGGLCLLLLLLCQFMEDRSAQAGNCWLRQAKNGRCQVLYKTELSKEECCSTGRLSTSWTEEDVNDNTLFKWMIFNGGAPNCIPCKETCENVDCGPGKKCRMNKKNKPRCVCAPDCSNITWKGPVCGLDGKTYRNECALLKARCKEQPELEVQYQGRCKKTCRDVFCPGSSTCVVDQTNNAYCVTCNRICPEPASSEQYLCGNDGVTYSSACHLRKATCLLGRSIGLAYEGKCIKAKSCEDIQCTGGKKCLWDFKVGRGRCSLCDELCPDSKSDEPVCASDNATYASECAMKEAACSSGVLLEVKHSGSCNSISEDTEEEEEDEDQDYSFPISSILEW
Sequence of Luciferin 4-monooxygenase (Photinus pyralis) (P08659 whole entry, looked up): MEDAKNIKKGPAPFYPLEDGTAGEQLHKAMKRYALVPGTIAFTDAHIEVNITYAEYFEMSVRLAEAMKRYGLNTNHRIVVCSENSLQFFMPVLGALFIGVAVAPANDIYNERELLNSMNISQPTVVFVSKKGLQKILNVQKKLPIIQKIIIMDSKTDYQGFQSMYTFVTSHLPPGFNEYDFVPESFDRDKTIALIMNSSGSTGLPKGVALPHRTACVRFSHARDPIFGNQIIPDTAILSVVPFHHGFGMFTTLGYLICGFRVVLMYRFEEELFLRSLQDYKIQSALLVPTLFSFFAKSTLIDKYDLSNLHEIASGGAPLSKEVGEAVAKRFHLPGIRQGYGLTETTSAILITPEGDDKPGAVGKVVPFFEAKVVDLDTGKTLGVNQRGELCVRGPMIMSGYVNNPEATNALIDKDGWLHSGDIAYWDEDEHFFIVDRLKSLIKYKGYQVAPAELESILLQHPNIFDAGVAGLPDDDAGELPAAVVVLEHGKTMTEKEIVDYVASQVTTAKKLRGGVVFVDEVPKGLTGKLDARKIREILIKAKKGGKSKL

For `C=CCNC(=O)[C@@H]1[C@H]2C(=O)O[C@H](c3ccccc3)[C@H](c3ccccc3)N2[C@H](c2ccccc2OCCO)[C@@]12C(=O)N(C(=O)OCCOC)c1ccc(C#CCNC(N)=O)cc12`, the composite z-score in assay [1] is 1.56; in assay [2], 1.14; in [3] it was 0.322; in assay [4], 0.887; in assay [5], 0.864; in assay [6], 0.658. The composite z-score was 0.857 in the assay with Lefty1; 0.916 in [8]; 0.0308 in [10]; 0.225 in assay [15]; 0.115 in [16]; 0.186 with Torsin-1A (Homo sapiens) [17]. Further, the composite z-score worked out at 0.697 with Torsin-1A (Homo sapiens) [18] and 1.53 in assay [19]. Also, the z-score was -0.206 in assay [7]; -0.63 (inactive) in assay [9]; -0.952 (inactive) in [11]; -0.441 (inactive) in assay [12]; -0.199 (inactive) in [13]; 0.447 (inactive) in [14].

In the case of `CN(C)CCCNC(=O)[C@@]1(C)c2ccccc2C(=O)N(Cc2cc(F)cc(C(F)(F)F)c2)[C@H]1c1ccc(CO)cc1`, the composite z-score was -0.731 in assay [1]; -0.358 in [2]; 0.63 in assay [3]; -0.0121 in [4]; -0.673 in assay [5]; -0.67 in assay [6]. Besides, the composite z-score was -0.91 in the assay with Lefty1; 0.397 in assay [8]; -0.569 in assay [10]; -0.432 in assay [15]; -0.179 in assay [16]; -1.2 with Torsin-1A (Homo sapiens) [17]. Besides, the composite z-score is 0.301 with Torsin-1A (Homo sapiens) [18] and -0.335 in assay [19]. In addition, the z-score was -0.202 in assay [7]; -0.0378 (inactive) in [9]; -1.69 (inactive) in [11]; 1.25 (inactive) in assay [12]; -0.0888 (inactive) in [13]; 0.506 (inactive) in assay [14].

For the compound `C=CCOC(=O)[C@H]1[C@@H]2C(=O)O[C@@H](c3ccccc3)[C@@H](c3ccccc3)N2[C@@H](c2ccc(OCCOC(=O)[C@H]3C[C@H]4C(=O)N5CCC[C@H]5C(=O)N4[C@H]3c3ccc(O)cc3)cc2)[C@]12C(=O)Nc1ccc(I)cc12`, the composite z-score in assay [1] was 2.88; in assay [2], 1.23; in assay [3], -0.0378; in assay [4], 0.396; in assay [5], 1.47; in assay [6], 1.6. Besides, the composite z-score in the assay with Lefty1 came out at 1.54; in assay [8], 1.66; in assay [10], 1.61; in assay [15], 1.93; in [16] it was 1.3; with Torsin-1A (Homo sapiens) [17] it was 2.59. For the same compound, the values for the composite z-score (with Torsin-1A (Homo sapiens) [18]; in [19]) were 2.65 and 2.04, respectively. Moreover, the z-score was -0.87 in assay [7]; 0.269 (inactive) in assay [9]; -2.04 (inactive) in [11]; 1.03 (inactive) in [12]; 0.0043 (inactive) in [13]; 0.803 (inactive) in assay [14].

As for `C[C@@]1([C@@H](NC(=O)c2ccccc2)c2ccc(-c3ccccc3)cc2)C[C@H]1C1CCCCC1`, the composite z-score is -1.28 in assay [1]; -0.202 in assay [2]; 0.327 in [3]; -0.695 in assay [4]; -0.548 in [5]; -1 in [6]. Further, the composite z-score in the assay on Lefty1 is -0.848; in assay [8], 0.519; in assay [10], 0.367; in [15] it was 1.1; in assay [16] it was 0.333; with Torsin-1A (Homo sapiens) [17], 0.0627. The composite z-score is -0.0293 in the assay with Torsin-1A (Homo sapiens) [18] and -1.1 in assay [19]. Besides, the z-score in assay [7] is -0.507; in assay [9], 1.32 (inactive); in [11] it was 0.147 (inactive); in [12], -0.232 (inactive); in assay [13], 0.201 (inactive); in assay [14], 0.957 (inactive).

In the case of `COC(=O)c1c(CC[C@@H](CO)NC(=O)N[C@@H](C)Cn2cc(C3(O)CCCCC3)nn2)oc(C(C)=O)c1C(=O)OC`, the composite z-score is 2.77 in assay [1]; 1.12 in assay [2]; -0.262 in [3]; 0.747 in [4]; 1.22 in assay [5]; 1.29 in assay [6]. Besides, the composite z-score in the assay with Lefty1 came to 1.66; in assay [8], 0.696; in assay [10] it was 0.315; in assay [15], 0.533; in [16], 0.225; with Torsin-1A (Homo sapiens) [17], 1.07. For the same compound, the composite z-score with Torsin-1A (Homo sapiens) [18] is 0.91; in assay [19] it was 2.06. Further, the z-score in assay [7] is -1; in assay [9], 0.599 (inactive); in assay [11] it was -2.63 (inactive); in [12], -1.04 (inactive); in [13] it was 1.59 (inactive); in assay [14] it was 0.214 (inactive).
